Compound activity: PubChem, National Center for Advancing Translational Sciences (NCATS)
Compounds with a hit are over-represented: about 2.1% of the library has one in this group of screens.
A549 tox: Nrf2 qHTS screen for inhibitors: counterscreen for cytotoxicity. AID 504648, 2011. Potency, µM (highest dose often 46 µM), inactives show at the highest dose activity change, negative = cytotoxicity, usual class: inhibitors. A549 ARE-Fluc cells, CellTiter-Fluor viability, 18-24 h. 390,000 tested, 0.16% active; further: potency means the concentration at half of the fitted maximal effect; on the % scale 0 is the no-effect control and ±100 the full control effect
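Cytotoxicity counterscreen: CellTiter-Fluor fluorescence was measured in A549 ARE_Fluc cells after 18-24 h of compound exposure in a concentration series. The subsequent BugLite luminescent read reports ARE-luciferase activity.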
Glioma ERSR ind: qHTS for Inducers of the Endoplasmic Reticulum Stress Response (ERSR) in Human Glioma: qHTS. U87-MG GRP78 promoter luciferase reporter, 16 h. Potency, µM, without a hit: at the top dose activation, hits mostly activators. 420,000 tested, 0.02% active. AID 602332, 2012; further: potency means the concentration at half of the fitted maximal effect; series mostly up to about 76 µM; % of control where 0% means no effect; nearly all actives have a fitted effect of over 35% in size
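ERSR induction read as luciferase luminescence (Bright-Glo, 10 min at room temperature) in stably transfected human U87-MG glioma cells exposed to compounds for 16 h, using GRP78 as sensor.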
PTAP TSG101 blk: qHTS Assay for Iinhibitors of HIV-1 Budding by Blocking the Interaction of PTAP/TSG101; Fluorescence polarization, FITC-PTAP peptide / Tsg101 binding; AID 493005, 2010; Potency, µM (top dose mostly 115 µM), for inactives: at the highest dose activity change, negative = inhibition, usual class: inhibitors; 340,000 tested, under 10 active; Tumor susceptibility gene 101 protein (Homo sapiens), Q99816; active means well fitted inhibition curve with a large enough effect in the main read-out, with a control signal flat, not every such curve was filed as active; inconclusive means small, poorly fitted or top-dose-only effect, or effect the other way, or a change in a side signal; inactive means no such curve, though single readings can be large or run the other way; further: potency means the concentration at half of the fitted maximal effect; % of control where 0% means no effect
Target sequence (Q99816 whole entry, looked up): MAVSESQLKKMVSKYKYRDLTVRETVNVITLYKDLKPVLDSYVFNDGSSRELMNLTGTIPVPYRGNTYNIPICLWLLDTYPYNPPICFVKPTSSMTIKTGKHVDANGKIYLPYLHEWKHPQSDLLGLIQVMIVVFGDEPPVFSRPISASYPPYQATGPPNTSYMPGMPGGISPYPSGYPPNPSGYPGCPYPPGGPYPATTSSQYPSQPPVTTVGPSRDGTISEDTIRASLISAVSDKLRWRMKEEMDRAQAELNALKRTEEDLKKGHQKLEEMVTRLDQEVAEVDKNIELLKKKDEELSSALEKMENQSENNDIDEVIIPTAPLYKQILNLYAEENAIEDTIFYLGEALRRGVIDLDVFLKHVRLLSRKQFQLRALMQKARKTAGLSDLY
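Fluorescence anisotropy tracks displacement of a FITC-tagged PTAP peptide (50 nM) from the Tsg101 binding domain (10 uM), following a 20 min room-temperature incubation at pH 7.5.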
Nrf2 activator: qHTS of Nrf2 Activators; AREc32 ARE-luciferase reporter (MCF7-derived line), luminescence, 24 h; 410,000 tested, 0.31% active; Potency, µM (series often up to 46.1 µM), inactives show top-dose activation, most hits filed as activators; AID 624171, 2012; further: potency means the concentration at half of the fitted maximal effect; % of control where 0% means no effect; nearly all actives have a fitted effect of over 65% in size
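AREc32_Fluc, 1000 cells/well, OPTI-MEM + 5% FBS, o/n 37 deg C 5% CO2; 23 nL cpd by pin tool, 24 hr; Steady-Glo 30 min RT, luminescence.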
miR-21 act: qHTS Assay for Modulators of miRNAs and/orActivators of miR-21; AID 2288, 2010; Potency, µM (series often up to 38.3 µM), for inactives: at the highest dose activity change, positive = activation, most hits filed as activators; 340,000 tested, under 10 active; HeLa miR-21 FLuc reporter, luciferase, 48 h;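 further: % of control where 0% means no effect; miR-21 action dims this reporter so a rising signal means less miR-21 action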
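Using DMEM plus 10% FBS, HeLa miR-21-FLuc cells are incubated with test compounds (final up to about 40uM) for 48 hours; firefly luciferase signal is then imaged following reagent-mediated lysis.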
Nrf2 block: Nrf2 qHTS screen for inhibitors; A549 ARE-Fluc reporter, luciferase luminescence, 18-24 h; Potency, µM (titrated, usually from 46 µM), inactives show at the top dose activity change, negative = inhibition, actives largely listed as inhibitors; 360,000 tested, 2.1% active; further: potency means the concentration at half of the fitted maximal effect; on the % scale 0 is the no-effect control and ±100 the full control effect; nearly all actives have a fitted effect of over 60% in size
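Quantitative HTS in A549 cells stably bearing an antioxidant response element-firefly luciferase construct. Inhibition of Nrf2-driven transcription was scored by luminescence after 18-24 h of compound exposure at 37 °C.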
* marks the source's active call; other numbers are inactive results; ? = inconclusive; · = not tested or not shown; [ ] = remark or other dose. Unless noted, the call rests on the fitted dose curve; in most records, active means well fitted curve in the direction sought with a large enough effect; inconclusive means small, poorly fitted or top-dose-only effect, or another doubt; inactive means no such curve, though single readings can be large; an effect the other way counts as inactive or inconclusive.

SMILES | A549 tox | Glioma ERSR ind | PTAP TSG101 blk | Nrf2 activator | miR-21 act | Nrf2 block
O=C(CN1Cc2ccccc2OC(c2ccccc2F)C1)NC(c1ccccn1)C(F)(F)F (stereo not given) | · | -4% | · | · | · | ·
Cc1ccccc1NC(=O)c1ccc(CNS(=O)(=O)c2ccc3c(c2)C(C)(C)C(=O)N3C)cc1 | 0% | -1% | · | 0% | 5% | -5%
COc1cc2oc3ccc(C#Cc4ccc(N)cc4)cc3c(=O)c2cc1OC | -12% | 4% | · | 5% | · | 15µM*
COc1ccc(NC(=O)COC(=O)c2cc(=O)c3ccccc3o2)cc1OC | 0% | -3% | 1% | 13µM* | · | 21%
CCCc1cc(C(=O)Nc2c(C)nn(Cc3ccc(Cl)c(Cl)c3)c2C)no1 | -15% | 0% | · | 4% | 28% | 16µM*
COc1cc(C2C(C(=O)Nc3ccccc3C)=C(C)Nc3nc(SCc4cc(C)ccc4C)nn32)ccc1O (stereo not given) | ? | 14% | · | 1% | 7% | 16µM*
O=C(c1cccs1)N1CCCC(N2CCN(c3cccc(C(F)(F)F)c3)CC2)C1 (stereo not given) | -10% | -4% | 0% | 2% | 20% | 21µM*
C=CCC[C@H](Cc1ccc(F)cc1)C(=O)OC[C@@H](C)NC(=O)[C@@H](CC=C)CC(=O)N[C@H](CO)Cc1ccccc1 | ? | -1% | -13% | 0% | · | 21µM*
Cc1csc2c(=O)sc(NC(=O)c3cccs3)nc12 | -11% | -7% | 1% | 3.5µM* | 1% | ?
O=C(/C=C/c1ccccc1)NC(=S)NNC(=O)c1cnccn1 | -28% | ? | -1% | -1% | 5% | 7.3µM*
COc1ccccc1NC(=O)N1CCN(c2ccc3nnc(-c4ccc(F)cc4)n3n2)CC1 | -9% | 1% | -2% | 8% | 1% | 9.2µM*
CC(=O)C1CCC2C3CCC4=CC(=O)CCC4(C)C3(Br)C(=O)CC12C (stereo not given) | -4% | -3% | 1% | 1% | · | 1%
Cc1ccc(CNC(=O)C(=O)NCC2OCCN2S(=O)(=O)c2ccc(C)cc2)cc1 (stereo not given) | 12% | -3% | · | -1% | 0% | -12%
CCCCCCC(=O)O[C@@H]1CC[C@H]2[C@@H]3CCc4cc(O)ccc4[C@H]3CC[C@]12C | · | 7% | · | · | · | ·
O=C1c2cccc3cccc(c23)C(=O)N1CCCN(C(=O)c1cccs1)c1cccc(F)c1 | 0% | 1% | 0% | 3.2µM* | -8% | ?
COc1ccc(-c2cc3nc(C)c(CCC(=O)NCCc4ccc(Cl)cc4)c(C)n3n2)c(OC)c1 | ? | -3% | · | 0% | -4% | ?
COc1ccc(OC)c(CNS(=O)(=O)c2ccc(-c3cc(C(F)(F)F)on3)s2)c1 | -5% | 1% | · | 1% | 17% | 16µM*
COC(=O)c1cc(=O)n(Cc2ccco2)c(=Nc2ccc(F)c(Cl)c2)s1 | ? | -12% | -4% | -5% | ? | 26µM*
CC(C)(C)OC(=O)N(CCc1ccccc1)Cc1ccccc1OCc1cccc(NC(=O)C2CC2)c1 | -11% | 1% | -4% | 5% | · | 21µM*
CC(=O)SC[C@@H](C)C(=O)N1CCC[C@H]1C(=O)N[C@@H](Cc1ccccc1)C(=O)O | · | -4% | · | · | · | ·
CC(/C=N/NC(=O)c1cccnc1)=C\c1ccco1 | 7% | 0% | -14% | ? | -12% | 12%
COc1ccc(CCNC(=O)c2coc3ccccc3c2=O)cc1 | -7% | -3% | 0% | 0% | 12% | 13µM*
O=C(c1ccccc1O)N(Cc1ccco1)Cc1ccco1 | 3% | · | · | · | · | 12%
COc1ccc(NC(=O)Cn2c(=O)cnc3ccccc32)cc1S(=O)(=O)N1CCCCC1 | 0% | -3% | -5% | 5% | · | -20%
CC(=O)Nc1cccc(OCc2cccc(C3Nc4ccccc4C(=O)N3Cc3ccco3)c2)c1 (stereo not given) | -15% | · | · | · | · | ?
SMILES | A549 tox | Glioma ERSR ind | PTAP TSG101 blk | Nrf2 activator | miR-21 act | Nrf2 block
S=C(NCCCN1CCOCC1)N1CCN(c2nc(-c3ccc(Cl)cc3)cs2)CC1 | ? | -13% | -4% | -3% | -2% | 13µM*
O=C(c1cc2nc(-c3ccccc3)cc(-c3ccccc3)n2n1)N1CCCC1 | -5% | -1% | -1% | 0%[9.22 µM] | -7% | ?
N/C(=N\OC(=O)c1cccc(Br)c1)c1ccccc1 | -1% | 0% | -1% | 7.1µM* | -54% | ·
Cc1ccc(CN(C(=O)c2ccc(F)cc2)c2ccccn2)o1 | 3% | 4% | · | 0% | -7% | -7%
Cc1ccc(NC(=O)CSc2ncnc3ccccc23)cc1S(=O)(=O)N1CCCCC1 | ? | -5% | -2% | 12% | 11% | 15µM*
CC1CCc2nc(NC(=O)c3ccc(S(=O)(=O)N4CCCc5ccccc54)cc3)sc2C1 (stereo not given) | 0% | -4% | -1% | 0% | 0% | 5.2µM*
O=C(Nc1nnc(S(=O)(=O)N2CCCc3ccccc32)s1)c1ccccc1 | 1% | -1% | · | 14% | -29% | 7%
Cc1cccc(-c2nnc(SCCC(=O)N3CCOCC3)o2)c1 | 6% | -12% | -1% | -2% | 23% | ?
COc1cc2c(cc1OC)C1=NC(=O)CN1C(SCc1ccccc1C)=N2 | -15% | -2% | -4% | 1% | -6% | 9.2µM*
Cc1nc2cc(-c3cccc(F)c3)nn2c(C)c1CCC(=O)NC(C)c1ccccc1 (stereo not given) | -8% | -7% | · | 6% | 21% | 3.7µM*
Cc1ccc(C(=O)Nc2ccc3oc(-c4ccccc4C)nc3c2)cc1 | -13% | · | · | 4% | 0% | 6.5µM*
Cc1c(P(=S)(c2ccccc2)c2ccccc2)[n+]2ccccc2n1CC(=O)c1ccccc1 | 3% | · | · | · | · | -7%
COc1cc(=O)n2c(c1C(=O)N(C)Cc1nccs1)CCN(Cc1c(F)ccc(F)c1F)CC2 | · | -4% | · | · | · | ·
COc1cc(NC(=O)CCc2c(C)nc3cc(-c4ccccc4)nn3c2C)cc(OC)c1OC | -3% | -7% | · | -2% | 8% | 2.6µM*
CCCc1[nH]nc2c1C(C1CCCCC1)C(C#N)=C(N)O2 (stereo not given) | -8% | 35µM* | 0% | 25% | 16% | -10%
CCc1nnc(NC(=O)c2ccc(S(=O)(=O)N(CC(C)C)CC(C)C)cc2)o1 | ? | -9% | -11% | -1% | -8% | 16µM*
